Results filed as inconclusive are left out. Activity calls are given as the source filed them. The calls were made as follows: active = hit-call score of the fitted dose curve at least 0.9, where 1 is the maximum; inconclusive = response in the unintended direction; inactive = score below 0.9.
Each compound was assayed on glucuronosyltransferase (UGT1A1), UGT1A1 (gene 54658) (assay: CLD_UGT1A1_24hr: CellzDirect (CLD) Gene Expression Assay for glucuronosyltransferase (UGT1A1) at 24 hours (AID 2283696)).
Method: CLD_24hr is a cell-based, multiplexed-readout assay that uses hepatocyte, a human liver primary cell, with measurements taken at 24 hours after chemical dosing in a 96-well plate.CLD_UGT1A1_24hr is one of 16 assay component(s) measured or calculated from the CLD_24hr assay. It is designed to make measurements of mRNA induction, a form of inducible reporter, as detected with chemiluminescence signals by Quantitative Nuclease Protection Assay (qNPA) technology.Data from the assay component CLD_UGT1A1_24hr was analyzed at the endpoint, CLD_UGT1A1_24hr, in the positive analysis fitting direction relative to DMSO as the negative control and baseline of activity. Using a type of inducible reporter, gain-of-signal activity can be used to understand changes in the reporter gene as they relate to the gene UGT1A1. Furthermore, this assay endpoint can be referred to as a primary readout. To generalize the intended target to other relatable targets, this assay endpoint is annotated to the transferase intended target family, where subfamily is glucuronosyltransferase.
Human hepatocyte cultures were treated daily for two consecutive days with fresh dosing solutions containing appropriate concentrations of the 320 ToxCast chemicals (chemical identities were blinded to CellzDirect and other ToxCast collaborators), vehicle control (0.2% DMSO), and positive control inducers as summarized in Table 1. Due to the large number of treatment groups and chemicals examined, the ToxCast chemicals were divided into two groups (spanning two independent cultures of hepatocytes from separate donor preparations (Hu778: ToxCast plates 1 and 2; Hu776: ToxCast plates 3 and 4). Each preparation of human hepatocyte cultures was treated with respective vehicle control, medium only control, set of six positive controls/reference chemicals for the five hepatic receptor pathways, and a subset of eight of the ToxCast chemicals (indoxacarb, pyrithiobac-sodium, norflurazon, cyhalofop-butyl, methomyl, thiram, acetochlor, and propiconazole). These replicate data, coupled with internal replicates designed within the blinded ToxCast chemical library, provided additional data to evaluate interindividual differences between hepatocyte preparations and their potential impact on chemical profiles.Cell morphology and integrity were evaluated using phase-contrast microscopy as an indicator of hepatocyte cell health (Tyson & Green, 1987). Cultures for each treatment group (i.e., media, vehicle [0.2% DMSO], positive control inducers [multiple concentrations], and the ToxCast chemicals [multiple concentrations]) were observed and cell morphology was assessed relative to vehicle control cultures at each harvest time point (0, 6, 24, or 48 h). […] Images were evaluated at the conclusion of the study to assess changes in cell integrity and account for the effects of chemical exposure on uncharacteristic changes in concentration-dependent gene expression profiles. The results from these determinations of apparent cytotoxicity were annotated (yes/no) alongside the corresponding qNPA data for reference.At the conclusion of each treatment period, hepatocyte cultures (96-well) were washed with 1 volume of HBSS, lysed by addition of 25 ul ArrayPlate lysis buffer (HTG, Tucson, AZ), and 70 ul/well of Denaturation Oil, denatured by incubation at 95C for 10 min, and frozen at approximately -70C until analysis by nuclease protection assay (qNPA) (Roberts et al., 2007). For qNPA analysis, cell lysates were thawed at 50C for approximately 30 min, qNPA probes were added, and samples were incubated at 95C for 10 min to begin the detection process by denaturing the target RNA, dissociating the duplexes and secondary structure hybridization. At the conclusion of the hybridization period, S1 nuclease reagent was added to each sample to digest all nonprotected nucleotides at 50C for 60-90 min. […]

Structure (SMILES)	outcome	AC50
Cc1cc(C)nc(Nc2ccccc2)n1	inactive	–
O=C(Nc1ccccc1-c1ccc(Cl)cc1)c1cccnc1Cl	inactive	–
CCOc1nc(F)cc2nc(S(=O)(=O)Nc3c(Cl)cccc3Cl)nn12	inactive	–
COc1ccc(-c2ccccc2)cc1NNC(=O)OC(C)C	inactive	–
CC(C)Nc1nc(Cl)nc(NC(C)C)n1	–	4.11 µM (active)
CCCN(CC)CC1COC2(CCC(C(C)(C)C)CC2)O1 (stereo not given)	inactive	–
O=C(O)c1c(Cl)ccc2cc(Cl)cnc12	inactive	–
Nc1cnn(-c2ccccc2)c(=O)c1Cl	inactive	–
CC1(C)CON(Cc2ccccc2Cl)C1=O	inactive	–
CCOc1cc(C(C)(C)C)ccc1C1COC(c2c(F)cccc2F)=N1 (stereo not given)	inactive	–
COCc1cnc(C2=NC(C)(C(C)C)C(=O)N2)c(C(=O)O)c1 (stereo not given)	inactive	–
CN=C=S	inactive	–
COP(=S)(OC)Oc1ccc([N+](=O)[O-])c(C)c1	inactive	–
COC(=O)N(C(=O)N1CO[C@@]2(C(=O)OC)Cc3cc(Cl)ccc3C2=N1)c1ccc(OC(F)(F)F)cc1	inactive	–
Cc1c(COC(=O)[C@@H]2[C@H](/C=C(\Cl)C(F)(F)F)C2(C)C)cccc1-c1ccccc1	–	20 µM (active)
N#CN=C1SCCN1Cc1ccc(Cl)nc1	inactive	–
O=P(O)(O)CCCl	inactive	–
Nc1c(Cl)c(F)nc(OCC(=O)O)c1Cl	inactive	–
CCOP(=S)(OCC)Oc1nc(Cl)n(C(C)C)n1	–	0.652 µM (active)
CCN(CC)c1nc(C)cc(OP(=S)(OC)OC)n1	inactive	–

Structure (SMILES)	outcome	AC50
CCCC(=NOCC)C1=C(O)CC(CC(C)SCC)CC1=O (stereo not given)	inactive	–
CCNP(=S)(OC)O/C(C)=C/C(=O)OC(C)C (stereo not given)	–	1.7 µM (active)
COC(=O)c1c(C(F)F)nc(C(F)(F)F)c(C2=NCCS2)c1CC(C)C	inactive	–
Cc1cnc(C2=NC(C)(C(C)C)C(=O)N2)c(C(=O)O)c1 (stereo not given)	inactive	–
OC(c1ccc(Cl)cc1)(c1ccc(Cl)cc1)C(Cl)(Cl)Cl	inactive	–
CC(C)NC(=O)N1CC(=O)N(c2cc(Cl)cc(Cl)c2)C1=O	inactive	–
C=CCOC(=O)C(C)(C)OC(=O)c1cc(-n2c(=O)cc(C(F)(F)F)n(C)c2=O)ccc1Cl	inactive	–
COCC(C)N(C(=O)CCl)c1c(C)csc1C (stereo not given)	inactive	–
CC(C)C1(C)N=C(c2ncccc2C(=O)O)NC1=O (stereo not given)	inactive	–
CC(C)=CC1C(C(=O)OCc2coc(Cc3ccccc3)c2)C1(C)C (stereo not given)	inactive	–
CCOc1nc(C(Cl)(Cl)Cl)ns1	inactive	–
CCCCC(C#N)(Cn1cncn1)c1ccc(Cl)cc1 (stereo not given)	inactive	–
CCOC(=O)C(C)OC(=O)c1cc(Oc2ccc(C(F)(F)F)cc2Cl)ccc1[N+](=O)[O-] (stereo not given)	–	2.46 µM (active)
COC(=O)NS(=O)(=O)c1ccc(N)cc1	inactive	–
CC(C)N1C(=O)N(c2ccccc2)CSC1=NC(C)(C)C	inactive	–
CSC(=O)c1c(C(F)F)nc(C(F)(F)F)c(C(=O)SC)c1CC(C)C	inactive	–
COc1cc(Cl)c(OC)cc1Cl	inactive	–
COP(=S)(OC)SCn1nnc2ccccc2c1=O	–	9.43 µM (active)
CC(C)Oc1cccc(NC(=O)c2ccccc2C(F)(F)F)c1	inactive	–
COCC(=O)N(c1c(C)cccc1C)C(C)C(=O)OC (stereo not given)	inactive	–
